# Data as given in PubChem BioAssay (NCI).
# About 79,000 compounds went through this panel and 15% of them were active in at least one assay; those are over-represented in the sample as a whole. Values without a mark were called inactive. Calls of active or inactive are those of the source. No stated cut-off is given here; in the data, active means growth inhibition above about 70%; inactive means the rest.
# Columns and labels:
# [1] = NCI Yeast Anticancer Drug Screen. Data for the rad52 strain (AID 147);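 further: 0% = growth of vehicle-treated control cultures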; settings: S. cerevisiae rad52 mutant growth inhibition, hits give high values
# Procedure, shortened: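 Here a repair-compromised yeast strain receives each compound; its growth is then quantified and normalised to vehicle-only controls.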
# [2] = NCI Yeast Anticancer Drug Screen. Data for the wt1 strain (AID 149);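 further: 0% = growth of vehicle-treated wt1 cultures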; settings: S. cerevisiae wt1 strain (SPY 50644) growth inhibition, hits give high values
# Procedure, shortened: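 Measured: growth of wt1 yeast under compound versus vehicle treatment, reported as inhibition.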
# [3] = NCI Yeast Anticancer Drug Screen. Data for the rad50EPP+ strain (AID 151);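 further: 0% = growth of vehicle-treated control cultures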; settings: S. cerevisiae rad50 mutant strain, hits give high values
# Procedure, shortened: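 Read-out is yeast growth inhibition relative to vehicle; cells used were the rad50EPP+ strain.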
# [4] = NCI Yeast Anticancer Drug Screen. Data for the mgt1 strain (AID 153); settings: S. cerevisiae mgt1 mutant growth inhibition, hits give high values
# Procedure, shortened: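 Measured: inhibition of mgt1 yeast growth by compound, normalized to vehicle-treated cultures.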
# [5] = NCI Yeast Anticancer Drug Screen. Data for the rad50 strain (AID 155);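 further: 0% = growth of vehicle-only cultures of the same strain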; settings: S. cerevisiae rad50 strain growth inhibition, hits give high values
# Procedure, shortened: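 Growth of the mutant yeast was measured after compound exposure and referenced to vehicle-treated cultures.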
# [6] = NCI Yeast Anticancer Drug Screen. Data for the mec2-1 strain (AID 157); settings: S. cerevisiae mec2-1 strain, hits give high values
# Procedure, shortened: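 Using mec2-1 yeast: add compound, measure growth, express inhibition versus vehicle-treated cultures.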
# [7] = NCI Yeast Anticancer Drug Screen. Data for the rad14 strain (AID 159);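 further: 0% = growth of vehicle-treated control cultures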; settings: S. cerevisiae rad14 strain growth inhibition, hits give high values
# Procedure, shortened: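 Here, inhibition of yeast growth was measured after compound exposure, using a strain with a genetic defect in DNA damage repair and vehicle-treated cultures as the reference.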
# [8] = NCI Yeast Anticancer Drug Screen. Data for the sgs1 mgt1 strain (AID 161);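 further: 0% = growth of cultures given vehicle only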; settings: S. cerevisiae sgs1 mgt1 strain, hits give high values
# Procedure, shortened: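 Growth of a repair-deficient yeast mutant was monitored after compound treatment and expressed as inhibition relative to vehicle-treated cultures.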
# [9] = NCI Yeast Anticancer Drug Screen. Data for the CLN2oe strain (AID 163);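 further: 0% = growth of vehicle-only control cultures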; settings: S. cerevisiae CLN2oe strain, hits give high values
# Procedure, shortened: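 Whole-cell yeast growth assay. A strain engineered for altered cell-cycle control received compound, and inhibition relative to vehicle-treated cultures was recorded.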
# [10] = NCI Yeast Anticancer Drug Screen. Data for the cln2 rad14 strain (AID 165);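 further: 0% = growth equal to vehicle treated cultures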; settings: S. cerevisiae cln2 rad14 strain, hits give high values
# Procedure, shortened: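 Yeast strain cln2 rad14, bearing defects in cell cycle control and DNA repair, serves as the test system; values reflect growth inhibition compared with vehicle.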
# [11] = NCI Yeast Anticancer Drug Screen. Data for the bub3 strain (AID 167); settings: S. cerevisiae bub3 mutant strain, hits give high values
# Procedure, shortened: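 Whole-cell yeast assay. The mutant strain was incubated with compounds, and growth inhibition was determined by comparison with vehicle-treated cells.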
# [12] = NCI Yeast Anticancer Drug Screen. Data for the wt2 strain (AID 169);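 further: 0% = growth of vehicle-treated yeast cultures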; settings: S. cerevisiae wt2 strain growth inhibition, hits give high values
# Procedure, shortened: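 Treated yeast vs. vehicle-treated yeast: growth inhibition determined.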
# [13] = NCI Yeast Anticancer Drug Screen. Data for the mlh1 strain (AID 171);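 further: 0% = growth of vehicle-treated control cultures of the same strain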; settings: S. cerevisiae mlh1 strain growth inhibition, hits give high values
# Procedure, shortened: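 A yeast strain with a defined genetic lesion serves as the test organism. Cultures receive compound or vehicle, and growth is measured.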
# [14] = NCI Yeast Anticancer Drug Screen. Data for the sgs1 strain (AID 173);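 further: 0% = growth of vehicle-only control cultures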; settings: S. cerevisiae sgs1 mutant, hits give high values
# Procedure, shortened: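 A genetically defined yeast mutant is incubated with the test compound, and its growth is compared to that of the same strain given vehicle.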
# [15] = NCI Yeast Anticancer Drug Screen. Data for the mlh1 rad18 strain (AID 175); settings: S. cerevisiae mlh1 rad18 strain growth inhibition, hits give high values
# Procedure, shortened: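 Steps: expose repair-defective yeast to compound; measure growth; express inhibition against vehicle-treated controls.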
# [16] = NCI Yeast Anticancer Drug Screen. Data for the rad18 strain (AID 177); settings: S. cerevisiae rad18 mutant growth inhibition, hits give high values
# Procedure, shortened: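 Measured value is growth inhibition of a yeast strain bearing a DNA repair alteration, referenced to vehicle-treated cells.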
# [17] = at 5.0 µM (retest, dose inferred, filed as 0.5)
# [18] = at 50.0 µM (retest, dose inferred, filed as 5.0)
smiles,measurement,setting,value
COC1C=COC2(C)Oc3c(C)c(O)c4c(c3C2=O)/C(=N/C2CCC(O)OC2C)C=C(NC(=O)/C(C)=C\C(=O)C2CC2C(O)C(C)C(O)C(C)C(OC(C)=O)C1C)C4=O (stereo not drawn),growth inhibition,[1]; at 1.2 µM,0%
same,growth inhibition,[1]; at 3.7 µM,-2%
same,growth inhibition,[1]; at 11.0 µM,-4%
same,growth inhibition,[1]; at 33.0 µM,17%
same,growth inhibition,[1]; at 100.0 µM,92% (active)
same,growth inhibition,[2]; at 1.2 µM,0%
same,growth inhibition,[2]; at 3.7 µM,0%
same,growth inhibition,[2]; at 11.0 µM,1%
same,growth inhibition,[2]; at 33.0 µM,-1%
same,growth inhibition,[2]; at 100.0 µM,11%
same,growth inhibition,[3]; at 1.2 µM,-2%
same,growth inhibition,[3]; at 3.7 µM,-10%
same,growth inhibition,[3]; at 11.0 µM,-14%
same,growth inhibition,[3]; at 33.0 µM,-7%
same,growth inhibition,[3]; at 100.0 µM,-6%
same,growth inhibition,[4]; at 1.2 µM,0%
same,growth inhibition,[4]; at 3.7 µM,-4%
same,growth inhibition,[4]; at 11.0 µM,-1%
same,growth inhibition,[4]; at 33.0 µM,29%
same,growth inhibition,[4]; at 100.0 µM,80% (active)
same,growth inhibition,[5]; at 1.2 µM,-2%
same,growth inhibition,[5]; at 3.7 µM,-3%
same,growth inhibition,[5]; [17],-16%
same,growth inhibition,[5]; at 11.0 µM,-2%
same,growth inhibition,[5]; at 33.0 µM,10%
same,growth inhibition,[5]; [18],37%
same,growth inhibition,[5]; at 50.0 µM,9.3%
same,growth inhibition,[5]; at 100.0 µM,90% (active)
same,growth inhibition,[6]; at 1.2 µM,0%
same,growth inhibition,[6]; at 3.7 µM,0%
same,growth inhibition,[6]; [17],2%
same,growth inhibition,[6]; at 11.0 µM,-6%
same,growth inhibition,[6]; at 33.0 µM,1%
same,growth inhibition,[6]; [18],27%
same,growth inhibition,[6]; at 50.0 µM,30.6%
same,growth inhibition,[6]; at 100.0 µM,92% (active)
same,growth inhibition,[7]; at 1.2 µM,-4%
same,growth inhibition,[7]; at 3.7 µM,-4%
same,growth inhibition,[7]; at 11.0 µM,-3%
same,growth inhibition,[7]; at 33.0 µM,16%
same,growth inhibition,[7]; at 100.0 µM,87% (active)
same,growth inhibition,[8]; [17],-6%
same,growth inhibition,[8]; [18],56%
same,growth inhibition,[8]; at 50.0 µM,33.5%
same,growth inhibition,[9]; at 1.2 µM,-11%
same,growth inhibition,[9]; at 3.7 µM,-11%
same,growth inhibition,[9]; at 11.0 µM,-8%
same,growth inhibition,[9]; at 33.0 µM,3%
same,growth inhibition,[9]; at 100.0 µM,53%
same,growth inhibition,[10]; [17],15%
same,growth inhibition,[10]; [18],57%
same,growth inhibition,[10]; at 50.0 µM,81.4% (active)
same,growth inhibition,[11]; at 1.2 µM,-6%
same,growth inhibition,[11]; at 3.7 µM,-6%
same,growth inhibition,[11]; [17],-19%
same,growth inhibition,[11]; at 11.0 µM,-2%
same,growth inhibition,[11]; at 33.0 µM,-5%
same,growth inhibition,[11]; [18],7%
same,growth inhibition,[11]; at 50.0 µM,23.4%
same,growth inhibition,[11]; at 100.0 µM,91% (active)
same,growth inhibition,[12]; at 1.2 µM,-1%
same,growth inhibition,[12]; at 3.7 µM,1%
same,growth inhibition,[12]; at 11.0 µM,0%
same,growth inhibition,[12]; at 33.0 µM,28%
same,growth inhibition,[12]; at 100.0 µM,94% (active)
same,growth inhibition,[13]; at 1.2 µM,3%
same,growth inhibition,[13]; at 3.7 µM,1%
same,growth inhibition,[13]; at 11.0 µM,-1%
same,growth inhibition,[13]; at 33.0 µM,28%
same,growth inhibition,[13]; at 100.0 µM,73% (active)
same,growth inhibition,[14]; at 1.2 µM,0%
same,growth inhibition,[14]; at 3.7 µM,-76%
same,growth inhibition,[14]; at 11.0 µM,3%
same,growth inhibition,[14]; at 33.0 µM,37%
same,growth inhibition,[14]; at 100.0 µM,89% (active)
same,growth inhibition,[15]; [17],-7%
same,growth inhibition,[15]; [18],48%
same,growth inhibition,[15]; at 50.0 µM,17.9%
same,growth inhibition,[16]; at 1.2 µM,0%
same,growth inhibition,[16]; at 3.7 µM,0%
same,growth inhibition,[16]; at 11.0 µM,-4%
same,growth inhibition,[16]; at 33.0 µM,10%
same,growth inhibition,[16]; at 100.0 µM,48%
COc1ccc(/C=C2\SC(=S)N(/C=C/c3nc4ccccc4[nH]c3=O)C2=O)cc1OC,growth inhibition,[1]; at 1.2 µM,7%
same,growth inhibition,[1]; at 3.7 µM,10%
same,growth inhibition,[1]; at 11.0 µM,26%
same,growth inhibition,[1]; at 33.0 µM,61%
same,growth inhibition,[1]; at 100.0 µM,86% (active)
same,growth inhibition,[2]; at 1.2 µM,3%
same,growth inhibition,[2]; at 3.7 µM,5%
same,growth inhibition,[2]; at 11.0 µM,10%
same,growth inhibition,[2]; at 33.0 µM,40%
same,growth inhibition,[2]; at 100.0 µM,90% (active)
same,growth inhibition,[3]; at 1.2 µM,1%
same,growth inhibition,[3]; at 3.7 µM,3%
same,growth inhibition,[3]; at 11.0 µM,21%
same,growth inhibition,[3]; at 33.0 µM,50%
same,growth inhibition,[3]; at 100.0 µM,63%
same,growth inhibition,[4]; at 1.2 µM,-1%
same,growth inhibition,[4]; at 3.7 µM,3%
same,growth inhibition,[4]; at 11.0 µM,30%
same,growth inhibition,[4]; at 33.0 µM,76% (active)
same,growth inhibition,[4]; at 100.0 µM,94% (active)
same,growth inhibition,[5]; at 1.2 µM,-2%
same,growth inhibition,[5]; at 3.7 µM,-5%
same,growth inhibition,[5]; [17],-12%
same,growth inhibition,[5]; at 11.0 µM,12%
same,growth inhibition,[5]; at 33.0 µM,61%
same,growth inhibition,[5]; [18],46%
same,growth inhibition,[5]; at 50.0 µM,57.2%
same,growth inhibition,[5]; at 100.0 µM,85% (active)
same,growth inhibition,[6]; at 1.2 µM,3%
same,growth inhibition,[6]; at 3.7 µM,5%
same,growth inhibition,[6]; [17],-17%
same,growth inhibition,[6]; at 11.0 µM,17%
same,growth inhibition,[6]; at 33.0 µM,66%
same,growth inhibition,[6]; [18],45%
same,growth inhibition,[6]; at 50.0 µM,68.1%
same,growth inhibition,[6]; at 100.0 µM,91% (active)
same,growth inhibition,[7]; at 1.2 µM,3%
same,growth inhibition,[7]; at 3.7 µM,4%
same,growth inhibition,[7]; at 11.0 µM,26%
same,growth inhibition,[7]; at 33.0 µM,64%
same,growth inhibition,[7]; at 100.0 µM,90% (active)
same,growth inhibition,[8]; [17],-7%
same,growth inhibition,[8]; [18],57%
same,growth inhibition,[8]; at 50.0 µM,87% (active)
same,growth inhibition,[9]; at 1.2 µM,-17%
same,growth inhibition,[9]; at 3.7 µM,-11%
same,growth inhibition,[9]; at 11.0 µM,7%
same,growth inhibition,[9]; at 33.0 µM,59%
same,growth inhibition,[9]; at 100.0 µM,88% (active)
same,growth inhibition,[10]; [17],-30%
same,growth inhibition,[10]; [18],26%
same,growth inhibition,[10]; at 50.0 µM,32.5%
same,growth inhibition,[11]; at 1.2 µM,4%
same,growth inhibition,[11]; at 3.7 µM,4%
same,growth inhibition,[11]; [17],-14%
same,growth inhibition,[11]; at 11.0 µM,19%
same,growth inhibition,[11]; at 33.0 µM,52%
same,growth inhibition,[11]; [18],4%
same,growth inhibition,[11]; at 50.0 µM,70.3% (active)
same,growth inhibition,[11]; at 100.0 µM,85% (active)
